Legend:
Experiment in all cases: log2 ratio of Biotin-Ahx-Ub-VS probe labelling (fragment/DMSO); higher = less target engagement (more negative = stronger competition), active = hit call of the paper (q ≤ 0.05, log2 ratio ≤ -1)
Conditions in all cases: compound concentration: 200 uM; treatment time: 3 h
[1] = biological target: T1, USP42 (UniProt Q9H9J4)
T1 sequence (whole entry): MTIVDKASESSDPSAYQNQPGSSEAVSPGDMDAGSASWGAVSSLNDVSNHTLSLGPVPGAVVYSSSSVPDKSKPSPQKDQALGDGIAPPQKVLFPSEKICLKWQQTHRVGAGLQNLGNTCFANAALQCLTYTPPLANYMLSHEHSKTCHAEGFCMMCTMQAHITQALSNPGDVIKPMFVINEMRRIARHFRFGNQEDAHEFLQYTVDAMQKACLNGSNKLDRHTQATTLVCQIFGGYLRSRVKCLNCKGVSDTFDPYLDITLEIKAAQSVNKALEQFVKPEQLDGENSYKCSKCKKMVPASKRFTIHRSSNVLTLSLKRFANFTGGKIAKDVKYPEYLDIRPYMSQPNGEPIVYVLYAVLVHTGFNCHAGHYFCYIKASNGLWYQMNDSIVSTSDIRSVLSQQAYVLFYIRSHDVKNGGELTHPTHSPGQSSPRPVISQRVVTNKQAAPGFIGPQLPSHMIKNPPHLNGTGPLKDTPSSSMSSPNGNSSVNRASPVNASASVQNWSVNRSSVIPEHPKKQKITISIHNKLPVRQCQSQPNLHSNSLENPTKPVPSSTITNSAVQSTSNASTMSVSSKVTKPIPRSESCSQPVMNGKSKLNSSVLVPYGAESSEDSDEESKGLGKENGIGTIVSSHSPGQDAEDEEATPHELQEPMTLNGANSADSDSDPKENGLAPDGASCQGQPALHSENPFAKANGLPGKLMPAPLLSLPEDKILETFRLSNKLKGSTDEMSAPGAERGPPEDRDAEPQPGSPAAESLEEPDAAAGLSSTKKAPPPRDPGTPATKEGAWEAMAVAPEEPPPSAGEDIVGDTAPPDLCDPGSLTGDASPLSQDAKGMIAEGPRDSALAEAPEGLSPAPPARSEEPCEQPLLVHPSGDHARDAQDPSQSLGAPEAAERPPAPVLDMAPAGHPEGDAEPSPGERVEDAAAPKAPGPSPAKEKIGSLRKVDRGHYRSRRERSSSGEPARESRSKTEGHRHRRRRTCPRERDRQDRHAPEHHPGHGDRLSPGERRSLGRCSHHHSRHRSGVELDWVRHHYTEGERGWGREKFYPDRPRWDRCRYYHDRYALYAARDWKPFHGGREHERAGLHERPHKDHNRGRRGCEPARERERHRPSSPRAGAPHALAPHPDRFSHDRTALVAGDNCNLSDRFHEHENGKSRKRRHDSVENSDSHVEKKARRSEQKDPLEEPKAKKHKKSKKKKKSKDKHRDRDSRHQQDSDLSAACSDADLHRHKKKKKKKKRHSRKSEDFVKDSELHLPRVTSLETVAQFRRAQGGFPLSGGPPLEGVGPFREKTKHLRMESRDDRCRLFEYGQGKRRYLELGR
How it was run: (§1)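 Labelling with Biotin-Ahx-Ub-VS (0.5 µM final, 1 h) followed a 3 h triplicate treatment of HEK293T lysate (495 µg per sample, Tris/CHAPS/IGEPAL buffer with protease inhibitors) with fragment at 200 µM or vehicle. Labelled DUBs were NeutrAvidin-enriched, digested with LysC and trypsin, and run by diaPASEF LC-MS/MS. The values, average log2 fragment/vehicle ratios by unpaired t-test, come from global-median-normalised Spectronaut label-free quantities. Proteins with ≥2 unique peptides were used.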

[2] = biological target: USP46 (UniProt P62068)
How it was run: as §1

[3] = biological target: T2, USP47 (UniProt Q96K76)
T2 sequence (whole entry): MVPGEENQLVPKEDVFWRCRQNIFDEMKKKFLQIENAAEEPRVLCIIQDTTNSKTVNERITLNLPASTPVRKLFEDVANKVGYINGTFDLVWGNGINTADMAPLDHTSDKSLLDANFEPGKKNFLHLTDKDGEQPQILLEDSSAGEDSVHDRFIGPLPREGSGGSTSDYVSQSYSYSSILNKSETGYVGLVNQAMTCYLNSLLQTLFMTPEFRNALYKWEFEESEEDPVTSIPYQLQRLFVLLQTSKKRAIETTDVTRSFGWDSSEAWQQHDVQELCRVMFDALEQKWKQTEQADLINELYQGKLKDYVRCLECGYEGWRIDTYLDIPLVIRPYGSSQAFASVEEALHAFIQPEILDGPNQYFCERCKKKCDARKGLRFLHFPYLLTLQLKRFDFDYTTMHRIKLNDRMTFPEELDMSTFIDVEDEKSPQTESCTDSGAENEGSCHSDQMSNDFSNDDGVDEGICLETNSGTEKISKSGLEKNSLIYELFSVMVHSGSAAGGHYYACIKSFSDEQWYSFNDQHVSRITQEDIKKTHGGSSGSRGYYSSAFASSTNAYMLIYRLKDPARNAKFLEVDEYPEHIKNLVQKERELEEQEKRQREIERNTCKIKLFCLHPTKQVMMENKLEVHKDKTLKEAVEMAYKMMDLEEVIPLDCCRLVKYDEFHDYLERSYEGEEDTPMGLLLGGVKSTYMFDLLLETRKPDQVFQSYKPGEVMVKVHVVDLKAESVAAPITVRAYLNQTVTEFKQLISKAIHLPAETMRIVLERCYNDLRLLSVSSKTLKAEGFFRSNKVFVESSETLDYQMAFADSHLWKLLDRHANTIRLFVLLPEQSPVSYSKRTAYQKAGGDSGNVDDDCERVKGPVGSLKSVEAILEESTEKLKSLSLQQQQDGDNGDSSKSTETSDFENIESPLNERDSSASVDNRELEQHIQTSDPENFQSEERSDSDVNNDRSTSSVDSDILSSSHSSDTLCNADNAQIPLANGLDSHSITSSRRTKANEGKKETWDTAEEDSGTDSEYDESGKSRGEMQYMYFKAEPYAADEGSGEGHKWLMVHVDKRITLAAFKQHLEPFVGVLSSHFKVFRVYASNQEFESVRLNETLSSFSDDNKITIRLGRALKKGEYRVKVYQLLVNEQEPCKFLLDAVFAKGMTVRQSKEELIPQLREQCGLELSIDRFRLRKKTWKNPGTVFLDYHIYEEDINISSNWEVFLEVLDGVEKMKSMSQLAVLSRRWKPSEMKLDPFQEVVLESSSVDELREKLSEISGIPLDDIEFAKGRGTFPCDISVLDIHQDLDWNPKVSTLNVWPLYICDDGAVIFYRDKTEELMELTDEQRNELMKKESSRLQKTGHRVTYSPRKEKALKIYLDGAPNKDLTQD
How it was run: as §1

[4] = biological target: T3, USP48 (UniProt Q86UV5)
T3 sequence (whole entry): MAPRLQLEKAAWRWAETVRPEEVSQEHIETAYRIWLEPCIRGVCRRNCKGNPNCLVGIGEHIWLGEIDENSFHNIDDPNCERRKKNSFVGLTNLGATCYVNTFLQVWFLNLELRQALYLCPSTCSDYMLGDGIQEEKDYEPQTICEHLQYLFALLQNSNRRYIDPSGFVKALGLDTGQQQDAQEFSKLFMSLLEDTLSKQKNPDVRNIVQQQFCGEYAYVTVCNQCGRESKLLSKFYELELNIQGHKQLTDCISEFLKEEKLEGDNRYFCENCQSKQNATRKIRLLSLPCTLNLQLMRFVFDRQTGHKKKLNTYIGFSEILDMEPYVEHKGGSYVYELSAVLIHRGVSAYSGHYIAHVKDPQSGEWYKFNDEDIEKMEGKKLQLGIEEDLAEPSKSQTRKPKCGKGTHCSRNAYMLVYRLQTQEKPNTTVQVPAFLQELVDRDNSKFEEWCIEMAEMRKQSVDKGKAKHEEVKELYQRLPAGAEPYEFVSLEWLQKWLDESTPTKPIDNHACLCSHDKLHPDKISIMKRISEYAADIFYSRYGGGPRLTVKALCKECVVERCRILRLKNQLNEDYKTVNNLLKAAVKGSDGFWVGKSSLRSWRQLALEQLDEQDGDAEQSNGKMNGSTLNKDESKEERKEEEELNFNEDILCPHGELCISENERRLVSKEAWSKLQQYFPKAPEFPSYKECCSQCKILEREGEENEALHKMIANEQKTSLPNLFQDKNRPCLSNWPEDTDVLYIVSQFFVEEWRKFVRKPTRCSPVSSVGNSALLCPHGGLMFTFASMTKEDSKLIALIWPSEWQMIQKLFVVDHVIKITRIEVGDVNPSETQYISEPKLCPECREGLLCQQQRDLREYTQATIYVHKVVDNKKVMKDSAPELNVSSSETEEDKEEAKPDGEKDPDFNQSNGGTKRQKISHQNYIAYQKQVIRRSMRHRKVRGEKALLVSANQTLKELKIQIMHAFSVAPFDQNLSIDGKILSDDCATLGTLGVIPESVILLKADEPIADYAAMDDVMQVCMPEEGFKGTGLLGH
How it was run: as §1

[5] = biological target: T4, USP5 (UniProt P45974)
T4 sequence (whole entry): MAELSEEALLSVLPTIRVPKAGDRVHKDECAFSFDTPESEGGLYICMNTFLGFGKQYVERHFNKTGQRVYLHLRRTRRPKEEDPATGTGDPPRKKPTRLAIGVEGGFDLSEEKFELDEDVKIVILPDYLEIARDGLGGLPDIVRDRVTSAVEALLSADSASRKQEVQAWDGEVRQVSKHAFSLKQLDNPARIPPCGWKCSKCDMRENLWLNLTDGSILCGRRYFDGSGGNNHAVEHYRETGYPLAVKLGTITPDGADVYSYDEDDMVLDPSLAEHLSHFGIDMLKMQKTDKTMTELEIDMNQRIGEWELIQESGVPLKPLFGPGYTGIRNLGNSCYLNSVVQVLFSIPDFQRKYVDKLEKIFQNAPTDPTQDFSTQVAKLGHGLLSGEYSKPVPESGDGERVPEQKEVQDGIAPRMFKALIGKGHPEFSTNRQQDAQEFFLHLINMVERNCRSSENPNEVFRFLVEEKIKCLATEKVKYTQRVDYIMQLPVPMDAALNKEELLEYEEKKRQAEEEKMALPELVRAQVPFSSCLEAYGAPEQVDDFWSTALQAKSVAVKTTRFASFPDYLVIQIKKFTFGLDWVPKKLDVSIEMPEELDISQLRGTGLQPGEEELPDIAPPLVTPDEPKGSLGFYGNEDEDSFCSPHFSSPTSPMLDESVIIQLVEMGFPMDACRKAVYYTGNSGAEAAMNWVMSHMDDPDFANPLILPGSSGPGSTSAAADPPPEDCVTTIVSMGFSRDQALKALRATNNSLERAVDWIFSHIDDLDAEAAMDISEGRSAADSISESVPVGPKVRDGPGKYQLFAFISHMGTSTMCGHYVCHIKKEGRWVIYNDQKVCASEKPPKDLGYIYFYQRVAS
How it was run: as §1

[6] = biological target: USP54 (UniProt Q70EL1)
How it was run: as §1

[7] = biological target: USP7 (UniProt Q93009)
How it was run: as §1

[8] = biological target: T5, USP8 (UniProt P40818)
T5 sequence (whole entry): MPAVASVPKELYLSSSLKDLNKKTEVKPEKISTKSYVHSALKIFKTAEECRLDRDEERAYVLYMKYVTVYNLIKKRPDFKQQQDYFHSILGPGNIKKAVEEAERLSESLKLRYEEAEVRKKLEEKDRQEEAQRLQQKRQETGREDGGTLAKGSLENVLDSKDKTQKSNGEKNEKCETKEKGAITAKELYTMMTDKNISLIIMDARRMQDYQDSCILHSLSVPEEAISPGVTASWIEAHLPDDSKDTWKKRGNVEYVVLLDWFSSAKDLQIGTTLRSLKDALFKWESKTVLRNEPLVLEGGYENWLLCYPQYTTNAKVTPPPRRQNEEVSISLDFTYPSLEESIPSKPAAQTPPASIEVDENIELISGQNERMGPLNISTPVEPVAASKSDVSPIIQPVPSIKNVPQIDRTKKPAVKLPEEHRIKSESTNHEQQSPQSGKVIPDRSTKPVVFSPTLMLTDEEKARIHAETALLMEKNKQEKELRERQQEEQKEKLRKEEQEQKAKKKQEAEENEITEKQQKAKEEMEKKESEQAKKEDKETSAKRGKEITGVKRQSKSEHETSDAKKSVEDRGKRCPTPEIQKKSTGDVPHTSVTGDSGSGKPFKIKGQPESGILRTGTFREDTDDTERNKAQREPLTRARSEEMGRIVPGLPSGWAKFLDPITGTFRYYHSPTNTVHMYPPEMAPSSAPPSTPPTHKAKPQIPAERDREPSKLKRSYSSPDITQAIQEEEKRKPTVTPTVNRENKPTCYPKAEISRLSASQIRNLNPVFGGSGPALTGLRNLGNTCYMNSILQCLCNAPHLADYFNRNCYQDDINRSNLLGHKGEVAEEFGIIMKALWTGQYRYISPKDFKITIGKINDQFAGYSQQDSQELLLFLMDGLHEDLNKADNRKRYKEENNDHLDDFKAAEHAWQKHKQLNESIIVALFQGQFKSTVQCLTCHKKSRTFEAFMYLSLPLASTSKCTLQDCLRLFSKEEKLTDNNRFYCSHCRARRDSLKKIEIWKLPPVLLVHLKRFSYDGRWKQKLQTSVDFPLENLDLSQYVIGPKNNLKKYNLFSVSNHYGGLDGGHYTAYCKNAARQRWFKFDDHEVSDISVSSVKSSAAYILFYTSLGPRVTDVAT
How it was run: as §1

[9] = biological target: USP9X (UniProt Q93008)
How it was run: as §1

[10] = biological target: UniProt O00487
How it was run: as §1

Measured: log2 ratio of Biotin-Ahx-Ub-VS probe labelling

Sequence of UniProt O00487 (O00487 whole entry): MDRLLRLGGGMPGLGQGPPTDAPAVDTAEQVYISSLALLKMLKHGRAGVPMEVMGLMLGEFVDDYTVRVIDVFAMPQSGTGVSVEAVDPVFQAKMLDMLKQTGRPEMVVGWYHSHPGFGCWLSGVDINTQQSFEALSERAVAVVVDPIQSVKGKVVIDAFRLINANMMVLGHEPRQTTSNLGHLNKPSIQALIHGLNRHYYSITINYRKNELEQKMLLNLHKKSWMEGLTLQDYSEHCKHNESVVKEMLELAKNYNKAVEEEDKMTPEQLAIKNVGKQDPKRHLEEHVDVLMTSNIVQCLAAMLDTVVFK
Sequence of USP54 (Q70EL1 whole entry): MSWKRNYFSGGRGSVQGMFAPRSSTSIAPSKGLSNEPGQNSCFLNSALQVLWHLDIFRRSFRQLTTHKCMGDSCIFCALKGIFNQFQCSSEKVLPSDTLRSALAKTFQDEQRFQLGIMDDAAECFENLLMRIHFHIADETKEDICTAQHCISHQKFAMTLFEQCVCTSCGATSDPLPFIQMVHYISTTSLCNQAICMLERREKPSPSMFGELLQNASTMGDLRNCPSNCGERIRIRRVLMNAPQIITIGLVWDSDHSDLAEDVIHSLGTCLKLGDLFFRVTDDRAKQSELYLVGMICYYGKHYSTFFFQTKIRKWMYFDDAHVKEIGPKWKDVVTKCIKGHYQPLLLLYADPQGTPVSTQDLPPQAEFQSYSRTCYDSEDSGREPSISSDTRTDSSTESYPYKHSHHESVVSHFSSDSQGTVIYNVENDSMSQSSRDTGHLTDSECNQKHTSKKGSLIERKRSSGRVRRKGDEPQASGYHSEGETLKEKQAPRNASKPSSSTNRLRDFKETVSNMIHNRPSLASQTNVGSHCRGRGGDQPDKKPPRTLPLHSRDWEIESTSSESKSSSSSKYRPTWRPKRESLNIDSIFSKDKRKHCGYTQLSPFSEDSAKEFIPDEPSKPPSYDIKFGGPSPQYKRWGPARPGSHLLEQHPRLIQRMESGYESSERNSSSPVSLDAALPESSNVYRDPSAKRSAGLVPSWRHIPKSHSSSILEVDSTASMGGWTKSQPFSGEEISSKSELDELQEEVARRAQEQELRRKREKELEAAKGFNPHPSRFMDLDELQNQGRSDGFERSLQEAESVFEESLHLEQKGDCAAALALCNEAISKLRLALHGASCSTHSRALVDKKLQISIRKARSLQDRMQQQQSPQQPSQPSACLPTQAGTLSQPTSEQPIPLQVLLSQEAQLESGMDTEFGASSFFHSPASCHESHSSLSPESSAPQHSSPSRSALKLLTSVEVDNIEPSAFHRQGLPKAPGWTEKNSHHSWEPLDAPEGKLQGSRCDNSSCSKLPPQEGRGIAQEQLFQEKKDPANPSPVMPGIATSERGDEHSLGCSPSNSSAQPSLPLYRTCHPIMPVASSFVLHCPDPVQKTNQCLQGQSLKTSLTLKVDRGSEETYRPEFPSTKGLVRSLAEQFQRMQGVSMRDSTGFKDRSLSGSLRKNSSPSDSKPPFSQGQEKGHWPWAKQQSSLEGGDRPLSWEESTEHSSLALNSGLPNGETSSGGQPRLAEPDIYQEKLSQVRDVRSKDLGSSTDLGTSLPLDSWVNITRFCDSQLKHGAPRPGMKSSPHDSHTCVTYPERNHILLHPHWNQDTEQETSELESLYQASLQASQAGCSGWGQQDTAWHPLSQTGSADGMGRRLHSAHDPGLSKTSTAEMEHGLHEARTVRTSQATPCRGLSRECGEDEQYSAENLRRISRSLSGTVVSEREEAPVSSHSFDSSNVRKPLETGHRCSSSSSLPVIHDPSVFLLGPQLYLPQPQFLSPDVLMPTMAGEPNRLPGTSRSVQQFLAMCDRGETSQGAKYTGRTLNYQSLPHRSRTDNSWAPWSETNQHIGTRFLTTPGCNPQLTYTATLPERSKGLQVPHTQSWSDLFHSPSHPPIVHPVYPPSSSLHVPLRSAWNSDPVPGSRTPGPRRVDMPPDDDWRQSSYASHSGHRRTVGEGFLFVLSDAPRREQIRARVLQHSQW
Sequence of USP46 (P62068 whole entry): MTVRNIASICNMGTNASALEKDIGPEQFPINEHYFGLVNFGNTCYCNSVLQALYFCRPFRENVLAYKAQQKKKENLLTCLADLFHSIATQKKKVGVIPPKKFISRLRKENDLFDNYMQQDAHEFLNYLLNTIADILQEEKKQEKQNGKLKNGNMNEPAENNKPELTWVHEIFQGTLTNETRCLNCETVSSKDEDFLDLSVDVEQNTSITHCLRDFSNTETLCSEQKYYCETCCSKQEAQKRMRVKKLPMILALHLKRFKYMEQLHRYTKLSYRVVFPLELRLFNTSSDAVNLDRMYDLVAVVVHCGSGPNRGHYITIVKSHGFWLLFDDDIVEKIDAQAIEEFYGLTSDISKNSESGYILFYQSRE
Sequence of USP7 (Q93009 whole entry, looked up): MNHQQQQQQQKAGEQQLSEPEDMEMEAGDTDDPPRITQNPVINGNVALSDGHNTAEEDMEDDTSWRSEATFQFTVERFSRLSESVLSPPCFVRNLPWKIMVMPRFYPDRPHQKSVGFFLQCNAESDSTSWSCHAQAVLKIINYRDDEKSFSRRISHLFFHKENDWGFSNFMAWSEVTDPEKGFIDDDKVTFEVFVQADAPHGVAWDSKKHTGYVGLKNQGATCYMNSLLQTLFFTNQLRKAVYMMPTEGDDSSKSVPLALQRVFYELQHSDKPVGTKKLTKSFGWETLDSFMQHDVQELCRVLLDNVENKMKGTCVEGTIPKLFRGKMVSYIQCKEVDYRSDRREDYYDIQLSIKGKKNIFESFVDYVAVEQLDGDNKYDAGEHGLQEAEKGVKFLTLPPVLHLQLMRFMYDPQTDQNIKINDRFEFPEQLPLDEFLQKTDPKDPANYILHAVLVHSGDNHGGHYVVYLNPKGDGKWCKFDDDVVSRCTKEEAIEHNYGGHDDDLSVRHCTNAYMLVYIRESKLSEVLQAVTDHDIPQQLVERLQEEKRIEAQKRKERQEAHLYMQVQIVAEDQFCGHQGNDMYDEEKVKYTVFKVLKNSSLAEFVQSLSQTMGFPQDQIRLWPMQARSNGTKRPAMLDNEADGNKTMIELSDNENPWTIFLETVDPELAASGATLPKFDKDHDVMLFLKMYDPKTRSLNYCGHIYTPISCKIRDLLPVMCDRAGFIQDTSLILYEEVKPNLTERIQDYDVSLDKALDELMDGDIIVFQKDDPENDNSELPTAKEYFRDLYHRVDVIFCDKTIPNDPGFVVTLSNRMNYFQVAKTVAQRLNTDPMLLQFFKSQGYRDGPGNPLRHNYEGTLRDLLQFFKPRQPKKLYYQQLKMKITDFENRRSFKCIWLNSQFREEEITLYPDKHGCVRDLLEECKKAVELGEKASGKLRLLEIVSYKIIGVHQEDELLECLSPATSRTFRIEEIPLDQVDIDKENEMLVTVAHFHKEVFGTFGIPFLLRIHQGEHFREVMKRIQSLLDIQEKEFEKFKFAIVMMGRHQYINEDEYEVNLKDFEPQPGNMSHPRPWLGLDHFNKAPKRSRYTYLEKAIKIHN

CC(=O)C1CCCCN1C(=O)CCl (stereo not given)
inactive: [1] 0.359 | [2] 0.0148 | [3] -0.0598 | [4] -0.362 | [5] -0.139 | [6] 0.498 | [7] -0.172 | [8] 0.076 | [9] -0.034 | [10] -0.0675

From the supplement of paper PMC11732987, “Enantioselective OTUD7B fragment discovery through chemoproteomics screening and high-throughput optimisation” (Communications Chemistry, 2025)
